Data from the supplement of paper PMC10849652.
Of roughly 8,800 targets only a part is listed; those with a hit were picked by preference. About 0.5% of all pairs of compound and target were hits.

Experiments:
Assay in all cases: log2 fold change, soluble protein after heating vs DMSO (PISA); higher = thermal stabilisation; K562 lysate, 10 uM; active = over 0.2 and 3.5 SD of the protein, either way, in both replicates (recomputed)
nilotinib = compound: Cc1cn(-c2cc(NC(=O)c3ccc(C)c(Nc4nccc(-c5cccnc5)n4)c3)cc(C(F)(F)F)c2)cn1 [nilotinib]
Outline: (§1)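 A 30 min treatment with 10 μM compound was applied to crude K562 extract at 1 mg/mL protein in PBS pH 7.4 with 1 mM MgCl2. Heating for 3 min spanned 48°C-58°C, after which aliquots were pooled, adjusted to 0.5% NP-40 at 4°C and spun at 21,000xg for 90 min. TMTpro 16plex LC-MS/MS of the supernatant, with channel sums equalised, gave values recorded as log-two fold change in thermal stability against solvent controls, from duplicates.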

[1] = compound: Cc1nc(Nc2n[nH]c3c2CN(C(=O)N[C@H](CN(C)C)c2ccccc2)C3(C)C)c2sccc2n1
Outline: as §1

dasatinib = compound: Cc1nc(Nc2ncc(C(=O)Nc3c(C)cccc3Cl)s2)cc(N2CCN(CCO)CC2)n1 [dasatinib]
Outline: as §1

[2] = compound: Cc1ncc(-c2ccnc(Nc3ccc(S(C)(=O)=O)cc3)n2)n1C(C)C
Outline: as §1

[3] = compound: Cn1cc(-c2ccc3c(c2)CCN3C(=O)Cc2cccc(C(F)(F)F)c2)c2c(N)ncnc21
Outline: as §1

quisinostat = compound: Cn1cc(CNCC2CCN(c3ncc(C(=O)NO)cn3)CC2)c2ccccc21 [quisinostat]
Outline: as §1

tipifarnib = compound: Cn1cncc1[C@@](N)(c1ccc(Cl)cc1)c1ccc2c(c1)c(-c1cccc(Cl)c1)cc(=O)n2C [tipifarnib]
Outline: as §1

[4] = compound: NC(=O)Nc1cc(-c2cccc(F)c2)sc1C(=O)N[C@H]1CCCNC1
Outline: as §1

[5] = compound: NC(=O)c1cnc(N[C@@H]2CCCC[C@@H]2N)nc1Nc1cccc(-n2nccn2)c1
Outline: as §1

[6] = compound: NC1(c2ccc(-c3nc4ccn5c(=O)[nH]nc5c4cc3-c3ccccc3)cc2)CCC1
Outline: as §1

[7] = compound: NCC(=O)Nc1ccc(-n2nc(C(F)(F)F)cc2-c2ccc3c(ccc4ccccc43)c2)cc1
Outline: as §1

vorinostat = compound: O=C(CCCCCCC(=O)Nc1ccccc1)NO [vorinostat]
Outline: as §1

silmitasertib = compound: O=C(O)c1ccc2c(c1)nc(Nc1cccc(Cl)c1)c1ccncc12 [silmitasertib]
Outline: as §1

[8] = compound: O=C1NC(=O)C(c2cnc3ccccn23)=C1c1cn2c3c(cc(F)cc13)CN(C(=O)N1CCCCC1)CC2
Outline: as §1

entospletinib = compound: c1cn2cc(-c3ccc4cn[nH]c4c3)nc(Nc3ccc(N4CCOCC4)cc3)c2n1 [entospletinib]
Outline: as §1

Measured: log2 fold change

FXR2 (UniProt P51116)
UniProt P51116, sequence (P51116 whole entry, looked up): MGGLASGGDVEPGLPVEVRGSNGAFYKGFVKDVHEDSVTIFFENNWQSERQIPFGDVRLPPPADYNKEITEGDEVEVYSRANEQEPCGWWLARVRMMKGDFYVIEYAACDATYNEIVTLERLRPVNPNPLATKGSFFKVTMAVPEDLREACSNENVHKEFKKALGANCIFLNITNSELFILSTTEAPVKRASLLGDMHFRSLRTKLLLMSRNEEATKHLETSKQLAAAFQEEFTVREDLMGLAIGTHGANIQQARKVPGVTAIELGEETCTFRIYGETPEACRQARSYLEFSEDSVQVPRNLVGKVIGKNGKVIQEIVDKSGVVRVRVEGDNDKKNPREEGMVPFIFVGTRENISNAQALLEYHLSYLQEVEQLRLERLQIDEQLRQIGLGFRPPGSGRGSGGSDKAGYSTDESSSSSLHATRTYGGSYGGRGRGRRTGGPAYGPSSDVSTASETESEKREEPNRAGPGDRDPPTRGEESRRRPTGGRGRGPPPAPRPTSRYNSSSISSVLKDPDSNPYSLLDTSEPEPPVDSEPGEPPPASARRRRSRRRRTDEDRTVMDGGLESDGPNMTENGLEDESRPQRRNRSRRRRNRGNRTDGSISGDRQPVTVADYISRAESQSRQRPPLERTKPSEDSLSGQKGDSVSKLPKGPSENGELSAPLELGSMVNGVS
active: vorinostat -0.25
inactive: nilotinib -0.066 | [1] 0.032 | dasatinib -0.027 | [2] 0.003 | [3] 0.074 | quisinostat 0.025 | tipifarnib 0.015 | [4] -0.034 | [5] -0.012 | [6] -0.003 | [7] 0.033 | silmitasertib -0.039 | [8] -0.022 | entospletinib -0.064

DTYMK (UniProt P23919)
UniProt P23919, sequence (P23919 whole entry, looked up): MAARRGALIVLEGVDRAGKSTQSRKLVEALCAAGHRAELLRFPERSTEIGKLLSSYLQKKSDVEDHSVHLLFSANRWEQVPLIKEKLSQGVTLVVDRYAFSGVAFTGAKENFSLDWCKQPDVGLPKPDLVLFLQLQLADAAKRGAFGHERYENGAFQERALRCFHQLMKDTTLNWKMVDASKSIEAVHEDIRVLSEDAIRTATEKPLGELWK
active: vorinostat -0.294
inactive: nilotinib -0.003 | [1] 0.002 | dasatinib -0.072 | [2] -0.007 | [3] -0.025 | quisinostat -0.009 | tipifarnib 0.017 | [4] 0.045 | [5] -0.024 | [6] -0.007 | [7] -0.022 | silmitasertib 0.071 | [8] -0.023 | entospletinib 0.061

GALNT2 (UniProt Q10471)
UniProt Q10471, sequence (Q10471 whole entry, looked up): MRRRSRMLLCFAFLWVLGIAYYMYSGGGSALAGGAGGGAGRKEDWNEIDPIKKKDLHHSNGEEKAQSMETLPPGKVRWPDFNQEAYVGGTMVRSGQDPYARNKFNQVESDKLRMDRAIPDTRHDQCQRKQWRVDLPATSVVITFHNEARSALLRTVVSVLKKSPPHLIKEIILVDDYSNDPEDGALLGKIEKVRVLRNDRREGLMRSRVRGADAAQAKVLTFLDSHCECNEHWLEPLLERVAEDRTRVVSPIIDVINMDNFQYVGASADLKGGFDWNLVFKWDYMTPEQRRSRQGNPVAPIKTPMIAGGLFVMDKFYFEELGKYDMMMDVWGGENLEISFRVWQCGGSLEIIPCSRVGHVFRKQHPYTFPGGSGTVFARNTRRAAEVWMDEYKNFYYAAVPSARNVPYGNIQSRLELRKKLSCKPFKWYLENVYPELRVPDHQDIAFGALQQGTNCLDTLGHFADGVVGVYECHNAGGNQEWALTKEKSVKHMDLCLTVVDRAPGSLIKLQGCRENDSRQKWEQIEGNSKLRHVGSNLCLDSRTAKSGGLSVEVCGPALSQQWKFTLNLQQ
inactive: nilotinib -0.02 | [1] -0.054 | dasatinib 0.003 | [2] 0.008 | [3] 0.008 | quisinostat 0.081 | tipifarnib -0.067 | [4] -0.004 | [5] -0.002 | [6] -0.031 | [7] -0.018 | vorinostat 0.069 | silmitasertib 0.008 | [8] -0.09 | entospletinib -0.034

ENSA isoform 3 (UniProt O43768)
inactive: nilotinib -0.022 | [1] -0.011 | dasatinib 0.07 | [2] 0.013 | [3] -0.002 | quisinostat 0.051 | tipifarnib -0.002 | [4] -0.025 | [5] -0.029 | [6] 0.021 | [7] -0.029 | vorinostat 0.144 | silmitasertib -0.019 | [8] 0.003 | entospletinib -0.014

EIF1 (UniProt P41567)
UniProt P41567, sequence (P41567 whole entry, looked up): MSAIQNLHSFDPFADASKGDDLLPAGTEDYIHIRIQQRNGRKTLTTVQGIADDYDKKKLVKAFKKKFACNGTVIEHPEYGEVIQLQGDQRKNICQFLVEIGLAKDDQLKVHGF
inactive: nilotinib 0.126 | [1] 0.084 | dasatinib 0.001 | [2] 0.142 | [3] -0.03 | quisinostat 0.133 | tipifarnib 0 | [4] -0.018 | [5] -0.076 | [6] -0.032 | [7] -0.032 | vorinostat 0.12 | silmitasertib -0.024 | [8] 0.036 | entospletinib 0.028

FADS1, A0A0A0MR51
inactive: nilotinib 0.065 | [1] -0.078 | dasatinib 0.04 | [2] 0.02 | [3] 0.079 | quisinostat 0.004 | tipifarnib 0.069 | [4] 0.008 | [5] -0.114 | [6] 0.022 | [7] 0.054 | vorinostat 0.093 | silmitasertib -0.003 | [8] -0.046 | entospletinib -0.028

EIF2AK2 (UniProt P19525)
active: vorinostat -0.415
inactive: nilotinib -0.014 | [1] 0.043 | dasatinib 0.122 | [2] 0.01 | [3] 0.056 | quisinostat -0.087 | tipifarnib -0.032 | [4] 0.045 | [5] -0.013 | [6] -0.054 | [7] 0.021 | silmitasertib 0.038 | [8] -0.017 | entospletinib 0.068

EXOC3 (UniProt O60645)
UniProt O60645, sequence (O60645 whole entry, looked up): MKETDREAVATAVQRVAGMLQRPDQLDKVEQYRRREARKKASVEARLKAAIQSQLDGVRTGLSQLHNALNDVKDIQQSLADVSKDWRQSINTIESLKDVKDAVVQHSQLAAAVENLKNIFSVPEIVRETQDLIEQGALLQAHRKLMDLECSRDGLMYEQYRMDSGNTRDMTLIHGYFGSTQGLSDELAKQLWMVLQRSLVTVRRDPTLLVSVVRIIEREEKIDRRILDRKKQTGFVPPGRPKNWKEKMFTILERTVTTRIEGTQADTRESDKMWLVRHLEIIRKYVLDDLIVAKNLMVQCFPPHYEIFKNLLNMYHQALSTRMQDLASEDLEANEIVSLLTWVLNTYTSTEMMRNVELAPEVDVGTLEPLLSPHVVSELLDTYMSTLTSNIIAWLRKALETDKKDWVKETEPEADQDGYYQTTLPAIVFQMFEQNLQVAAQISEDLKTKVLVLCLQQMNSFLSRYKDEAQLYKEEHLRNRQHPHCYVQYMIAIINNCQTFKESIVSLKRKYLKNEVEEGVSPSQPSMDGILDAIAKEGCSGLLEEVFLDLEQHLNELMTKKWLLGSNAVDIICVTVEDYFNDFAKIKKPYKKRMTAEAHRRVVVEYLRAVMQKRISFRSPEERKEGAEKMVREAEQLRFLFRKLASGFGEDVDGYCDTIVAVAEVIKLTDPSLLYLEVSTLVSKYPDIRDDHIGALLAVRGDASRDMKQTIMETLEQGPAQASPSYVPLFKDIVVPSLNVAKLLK
inactive: nilotinib -0.013 | [1] 0.012 | dasatinib -0.06 | [2] 0.039 | [3] 0.021 | quisinostat -0.115 | tipifarnib -0.018 | [4] 0.063 | [5] 0.005 | [6] -0.005 | [7] 0.018 | silmitasertib 0.03 | [8] 0.002 | entospletinib -0.026
active: vorinostat -0.221

EIF3I (UniProt Q13347)
active: vorinostat -0.316
inactive: nilotinib 0.022 | [1] -0.004 | dasatinib -0.018 | [2] 0.013 | [3] 0.044 | quisinostat -0.009 | tipifarnib 0.018 | [4] 0.036 | [5] 0 | [6] -0.013 | [7] 0.022 | silmitasertib 0.061 | [8] -0.005 | entospletinib 0.005

GAPVD1 isoform 6 (UniProt Q14C86)
UniProt Q14C86, sequence (Q14C86 whole entry, looked up): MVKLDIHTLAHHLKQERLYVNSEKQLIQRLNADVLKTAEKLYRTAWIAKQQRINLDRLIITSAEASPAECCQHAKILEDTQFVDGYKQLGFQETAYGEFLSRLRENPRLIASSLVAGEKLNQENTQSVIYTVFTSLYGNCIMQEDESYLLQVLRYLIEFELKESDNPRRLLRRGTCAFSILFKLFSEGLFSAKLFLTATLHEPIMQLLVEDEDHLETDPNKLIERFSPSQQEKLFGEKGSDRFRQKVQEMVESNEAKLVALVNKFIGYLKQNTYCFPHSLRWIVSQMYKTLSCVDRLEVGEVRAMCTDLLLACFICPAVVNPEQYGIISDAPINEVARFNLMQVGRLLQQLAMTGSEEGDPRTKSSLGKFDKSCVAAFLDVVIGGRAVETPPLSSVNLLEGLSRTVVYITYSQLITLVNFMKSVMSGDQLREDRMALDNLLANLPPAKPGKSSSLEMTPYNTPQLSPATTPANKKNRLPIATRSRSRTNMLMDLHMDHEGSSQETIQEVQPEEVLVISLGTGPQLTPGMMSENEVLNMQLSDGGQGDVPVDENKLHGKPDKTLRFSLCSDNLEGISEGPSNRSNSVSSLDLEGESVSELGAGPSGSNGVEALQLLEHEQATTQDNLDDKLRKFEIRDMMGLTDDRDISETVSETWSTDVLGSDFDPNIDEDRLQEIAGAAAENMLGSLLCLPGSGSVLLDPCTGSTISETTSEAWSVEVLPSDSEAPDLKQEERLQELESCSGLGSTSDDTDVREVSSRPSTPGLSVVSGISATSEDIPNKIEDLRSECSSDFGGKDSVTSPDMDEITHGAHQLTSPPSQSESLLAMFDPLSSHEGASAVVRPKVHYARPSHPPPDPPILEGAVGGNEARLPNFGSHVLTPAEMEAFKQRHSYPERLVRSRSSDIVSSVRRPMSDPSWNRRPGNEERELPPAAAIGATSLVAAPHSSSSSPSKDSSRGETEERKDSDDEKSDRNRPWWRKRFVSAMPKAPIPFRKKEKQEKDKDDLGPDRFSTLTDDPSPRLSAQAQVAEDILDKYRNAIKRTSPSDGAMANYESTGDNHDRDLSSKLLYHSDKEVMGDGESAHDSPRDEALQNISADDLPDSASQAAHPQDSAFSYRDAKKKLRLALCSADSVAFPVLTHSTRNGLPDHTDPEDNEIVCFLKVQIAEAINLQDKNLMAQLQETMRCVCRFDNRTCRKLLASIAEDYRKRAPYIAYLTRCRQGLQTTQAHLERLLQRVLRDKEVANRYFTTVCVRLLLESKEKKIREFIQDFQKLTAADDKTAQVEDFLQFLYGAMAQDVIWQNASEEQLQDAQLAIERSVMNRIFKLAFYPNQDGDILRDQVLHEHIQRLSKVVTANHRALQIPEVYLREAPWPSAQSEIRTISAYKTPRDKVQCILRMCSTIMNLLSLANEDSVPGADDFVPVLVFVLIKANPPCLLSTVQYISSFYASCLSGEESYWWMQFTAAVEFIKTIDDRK
active: vorinostat -0.292
inactive: nilotinib 0.006 | [1] 0.005 | dasatinib -0.05 | [2] -0.005 | [3] 0.044 | quisinostat -0.029 | tipifarnib -0.02 | [4] 0.032 | [5] 0.013 | [6] 0.026 | [7] -0.033 | silmitasertib 0.04 | [8] -0.001 | entospletinib -0.002

ENO2 (UniProt P09104)
inactive: nilotinib 0.006 | [1] 0.017 | dasatinib 0.036 | [2] 0.025 | [3] 0 | quisinostat -0.03 | tipifarnib -0.021 | [4] 0.001 | [5] -0.043 | [6] 0.003 | [7] -0.021 | vorinostat 0.03 | silmitasertib -0.014 | [8] 0.001 | entospletinib -0.068

FASTKD5 (UniProt Q7L8L6)
active: vorinostat -0.354
inactive: nilotinib -0.072 | [1] 0.032 | dasatinib -0.006 | [2] 0.113 | [3] -0.027 | quisinostat -0.053 | tipifarnib 0.003 | [4] 0.004 | [5] 0.054 | [6] 0.013 | [7] 0.016 | silmitasertib 0.053 | [8] 0.022 | entospletinib -0.008

EIF2B3 (UniProt Q9NR50)
active: vorinostat -0.244
inactive: nilotinib 0.001 | [1] 0.001 | dasatinib -0.049 | [2] 0.009 | [3] -0.024 | quisinostat -0.036 | tipifarnib -0.013 | [4] 0.022 | [5] -0.008 | [6] -0.009 | [7] -0.006 | silmitasertib 0.01 | [8] 0.009 | entospletinib -0.004

EEFSEC (UniProt P57772)
UniProt P57772, sequence (P57772 whole entry, looked up): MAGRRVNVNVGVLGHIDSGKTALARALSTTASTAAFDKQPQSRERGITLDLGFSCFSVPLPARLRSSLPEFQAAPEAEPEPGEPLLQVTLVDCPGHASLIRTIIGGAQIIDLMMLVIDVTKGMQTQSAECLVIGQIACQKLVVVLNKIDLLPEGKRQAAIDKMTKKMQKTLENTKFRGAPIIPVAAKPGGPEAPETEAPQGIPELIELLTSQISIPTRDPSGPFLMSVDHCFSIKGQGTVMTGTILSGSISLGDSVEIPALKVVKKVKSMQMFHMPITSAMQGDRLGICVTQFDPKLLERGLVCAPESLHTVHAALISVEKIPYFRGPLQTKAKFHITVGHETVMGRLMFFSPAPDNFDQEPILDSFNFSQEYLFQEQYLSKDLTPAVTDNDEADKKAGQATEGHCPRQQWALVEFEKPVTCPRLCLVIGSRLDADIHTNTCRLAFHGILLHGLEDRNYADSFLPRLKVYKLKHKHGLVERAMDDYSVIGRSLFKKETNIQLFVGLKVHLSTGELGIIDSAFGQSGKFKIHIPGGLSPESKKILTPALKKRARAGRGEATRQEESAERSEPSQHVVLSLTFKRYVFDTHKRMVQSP
active: vorinostat -0.325
inactive: nilotinib 0.004 | [1] 0.01 | dasatinib -0.067 | [2] -0.03 | [3] 0.007 | quisinostat -0.043 | tipifarnib -0.003 | [4] 0.052 | [5] 0 | [6] -0.019 | [7] -0.022 | silmitasertib 0.052 | [8] -0.012 | entospletinib -0.009

GGT7 (UniProt Q9UJ14)
UniProt Q9UJ14, sequence (Q9UJ14 whole entry, looked up): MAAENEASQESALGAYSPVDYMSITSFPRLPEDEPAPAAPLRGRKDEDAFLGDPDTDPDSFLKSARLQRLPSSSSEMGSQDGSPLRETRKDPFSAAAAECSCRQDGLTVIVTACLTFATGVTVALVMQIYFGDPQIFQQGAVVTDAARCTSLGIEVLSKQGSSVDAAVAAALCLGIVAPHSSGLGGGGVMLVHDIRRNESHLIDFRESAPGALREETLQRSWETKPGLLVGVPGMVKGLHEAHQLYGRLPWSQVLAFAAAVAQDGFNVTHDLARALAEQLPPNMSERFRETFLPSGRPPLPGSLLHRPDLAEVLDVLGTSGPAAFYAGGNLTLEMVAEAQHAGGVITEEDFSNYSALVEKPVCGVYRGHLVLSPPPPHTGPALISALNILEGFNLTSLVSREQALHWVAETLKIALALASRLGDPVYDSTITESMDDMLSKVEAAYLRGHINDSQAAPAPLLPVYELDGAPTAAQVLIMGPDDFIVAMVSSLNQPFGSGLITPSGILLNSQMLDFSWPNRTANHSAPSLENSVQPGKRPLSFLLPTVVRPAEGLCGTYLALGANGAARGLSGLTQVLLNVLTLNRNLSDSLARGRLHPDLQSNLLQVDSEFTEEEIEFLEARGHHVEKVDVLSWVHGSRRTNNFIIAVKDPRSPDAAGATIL
inactive: nilotinib -0.061 | [1] -0.023 | dasatinib -0.083 | [2] 0.014 | [3] -0.012 | quisinostat 0.092 | tipifarnib -0.008 | [4] 0.071 | [5] 0.007 | [6] 0.02 | [7] -0.094 | silmitasertib -0.017 | [8] 0.015 | entospletinib -0.056
active: vorinostat 0.244

FMNL1 isoform 3 (UniProt O95466)
active: vorinostat -0.292
inactive: nilotinib -0.174 | [1] -0.043 | dasatinib -0.13 | [2] -0.135 | [3] 0.009 | quisinostat -0.047 | tipifarnib -0.038 | [4] -0.051 | [5] 0.012 | [6] -0.042 | [7] 0.051 | silmitasertib -0.01 | [8] 0.071 | entospletinib -0.066

GGA2 (UniProt Q9UJY4)
active: vorinostat -0.313
inactive: nilotinib -0.028 | [1] -0.047 | dasatinib -0.043 | [2] 0 | [3] 0.032 | quisinostat -0.022 | tipifarnib -0.003 | [4] 0.066 | [5] 0.043 | [6] 0.001 | [7] -0.042 | silmitasertib 0.016 | [8] 0.022 | entospletinib -0.026

FAM120B (UniProt Q96EK7)
active: vorinostat -0.299
inactive: nilotinib -0.067 | [1] -0.017 | dasatinib -0.033 | [2] -0.008 | [3] 0.017 | quisinostat -0.062 | tipifarnib 0.05 | [4] 0.015 | [5] -0.029 | [6] -0.048 | [7] -0.002 | silmitasertib 0.041 | [8] -0.022 | entospletinib -0.001

FAU (UniProt E9PR30)
active: vorinostat 0.212
inactive: nilotinib 0.006 | [1] 0.001 | dasatinib -0.018 | [2] 0.005 | [3] 0.052 | quisinostat 0.002 | tipifarnib 0.046 | [4] -0.055 | [5] 0 | [6] -0.058 | [7] 0.006 | silmitasertib 0.047 | [8] -0.006 | entospletinib 0.016
